Assay outcomes deposited in PubChem BioAssay by National Center for Advancing Translational Sciences (NCATS).
Sm TGR block: inhibitors of Schistosoma mansoni thioredoxin glutathione reductase | purified TGR, DTNB reduction, TNB absorbance 405 nm | Potency, µM (top dose mostly 114 µM), inactives show at the highest dose activity change, negative = inhibition, most hits filed as inhibitors | actives 3% (n = 360,000); further: potency means the concentration at half of the fitted maximal effect; on the % scale 0 is the no-effect control and ±100 the full control effect; nearly all actives have a fitted effect of over 60% in size
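TGR 20 nM + NADPH 100 uM (dispensed conc.), cpd preinc 15 min RT; start with NADPH (500 uM addition) then DTNB (15 mM addition). Kinetic TNB absorbance, 405 nm filter. Four-parameter Hill fit across titration.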
Shiga inhibitor: inhibitors of Shiga toxin in Vero cells. Vero cells, Shiga toxin protein synthesis inhibition reporter. inhibition, % at 38.7 µM. actives 9.2% (n = 290,000). AID 2315; in the data active means inhibition mostly above about 28%, no sharp cut-off; inactive means mostly below about 43%; further: 0% is about no effect
Cycloheximide cs: affects cycloheximide protein synthesis inhibition readout, counter-screen. max response, %. cell reporter, cycloheximide protein synthesis inhibition counterscreen. actives 12% (n = 300,000). AID 2314; in the data active means max response mostly above about 13%, no sharp cut-off; inactive means mostly below about 14%; further: read at 38.3 µM for the half of the compounds with a filed dose; 0% is about no effect
NS1 function inh: influenza NS1 inhibition; Potency, µM (series often up to 46.1 µM), without a hit: at the top dose activity, positive = more growth; actives 0.4% (n = 270,000); calls by dose curve; further: potency means the concentration at half of the fitted maximal effect; actives are rising curves; nearly all actives have a fitted effect of over 50% in size
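A cell-based growth assay was used: compounds that relieve NS1-induced slow growth of budding yeast raise OD600. Assay medium was yeast nitrogen base with ammonium sulphate and -URA supplement, pH 6.0, with 2% galactose.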
Pf growth 48h: P. falciparum growth inhibition at 48 hours (one generation) | Potency, µM (doses to about 28.7 µM), without a hit: at the highest dose activity change, negative = inhibition, usual class: inhibitors | AID 504832 | actives 5.9% (n = 310,000) | P. falciparum luciferase growth in erythrocytes, 48 h; further: potency means the concentration at half of the fitted maximal effect; on the % scale 0 is the no-effect control and ±100 the full control effect
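Cell-based growth assay: transgenic P. falciparum expressing firefly luciferase, cultured in red cells within RPMI 1640 containing 0.5% w/v Albumax, 24 mM bicarbonate and gentamycin. A drop in luciferase activity indicates inhibition.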
Pf growth 96h: inhibits malaria parasite growth, 96 h. P. falciparum luciferase reporter growth, 96 h. Potency, µM (doses to about 28.7 µM), for inactives: top-dose activity change, negative = inhibition, hits mostly inhibitors. actives 6.9% (n = 320,000); further: potency means the concentration at half of the fitted maximal effect; on the % scale 0 is the no-effect control and ±100 the full control effect
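Delayed-death screen, second-generation endpoint: infected erythrocytes, 2% hematocrit, 0.05% parasitemia final; 96 hours at 37 C, 5% CO2; luciferase detection reagent; luminescence decrease equals reduced growth.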
An asterisk follows results filed as active; [ ] = dose if it differs, or a comment. An excerpt weighted towards active compounds, which were near 21% of everything screened. Unless noted, the call rests on the fitted dose curve; in most records, active means well fitted curve in the direction sought with a large enough effect; inconclusive means small, poorly fitted or top-dose-only effect, or another doubt; inactive means no such curve, though single readings can be large; an effect the other way counts as inactive or inconclusive.

How did O=C(NNC(=O)c1ccccc1Br)c1ccc(Cl)cc1 do in these assays?
Sm TGR block: -19%; Shiga inhibitor: 21; Cycloheximide cs: 6; NS1 function inh: -1%; Pf growth 48h: 48%; Pf growth 96h: 164%

Results for CCOc1ccc(N(CC(=O)Nc2ccc(C)cc2C)S(C)(=O)=O)cc1 ?
Sm TGR block: 4%; Shiga inhibitor: 6; Cycloheximide cs: 9; NS1 function inh: 3%; Pf growth 48h: inconclusive; Pf growth 96h: -186%

Results for CCc1nonc1NC(=O)COc1ccc(Cl)c(C)c1 ?
Sm TGR block: 3%; Shiga inhibitor: 2; Cycloheximide cs: 5; NS1 function inh: -26%; Pf growth 48h: inconclusive; Pf growth 96h: 4.1µM*

Results for Nc1nc(N)nc(-c2ccc(Cl)cc2)n1 ?
Sm TGR block: 6%; Shiga inhibitor: 25; Cycloheximide cs: 29*; NS1 function inh: -3%; Pf growth 96h: 107%

How did Cc1ccsc1CN(C)C(=O)CCc1nnc(COc2ccccc2)o1 do in these assays?
Sm TGR block: 1%[57.1 µM]; Shiga inhibitor: 56*; Cycloheximide cs: 35*; NS1 function inh: -7%; Pf growth 48h: 13%; Pf growth 96h: 17%

Results for CC(C)CCN1C(=O)N(c2ccccc2)C(=O)C1CC(=O)Nc1ccc(Cl)cc1 (stereo not drawn) ?
Sm TGR block: 19%

How did Cc1nc2nc(SCc3c(F)cccc3Cl)nn2c(C)c1Cc1ccccc1 do in these assays?
Sm TGR block: 4%

Results for COc1cc(NC(=S)NC(=O)c2cccs2)ccc1NC(=O)C(C)C ?
Sm TGR block: 18µM*; Shiga inhibitor: 56*; Cycloheximide cs: 23*; NS1 function inh: 8%; Pf growth 48h: 2%; Pf growth 96h: -18%

What do the screens show for `Cc1ccc(C(=O)Oc2oc(-c3ccco3)nc2C=Nc2ccccc2)cc1`?
Sm TGR block: 2.5µM*; Shiga inhibitor: 89*; Cycloheximide cs: 31*; NS1 function inh: -50%; Pf growth 48h: 145%; Pf growth 96h: 87%

How did CCOc1ccccc1C(=O)NCC(c1cccs1)S(=O)(=O)c1ccc(F)c(C)c1 (stereo not drawn) do in these assays?
Sm TGR block: -7%

Results for CCOCCCNC(=O)Cn1cnc2sc(C)c(S(=O)(=O)N3CCN(c4ncccn4)CC3)c2c1=O ?
Sm TGR block: 10%; Shiga inhibitor: -3; Cycloheximide cs: -2; Pf growth 48h: 7%; Pf growth 96h: -19%

What do the screens show for `O=C(COC(=O)CCC(=O)c1cccs1)Nc1ccc(Cl)cn1`?
Sm TGR block: 6%; Shiga inhibitor: -4; Cycloheximide cs: 7; NS1 function inh: 7%; Pf growth 48h: -6%; Pf growth 96h: -8%

Results for CCN(CC)CCCNc1oc(-c2ccc(OC)cc2)nc1C#N ?
Sm TGR block: 8%

Results for Cc1cc(OCC(=O)NCC(c2ccc(F)cc2)N2CCOCC2)ccc1Cl (stereo not drawn) ?
Sm TGR block: 4%; Pf growth 48h: 9.3µM*; Pf growth 96h: 9.3µM*

Results for Cc1ccccc1NC(=O)N1c2ccccc2CC1C (stereo not drawn) ?
Shiga inhibitor: 56; Cycloheximide cs: 9; NS1 function inh: -5%; Pf growth 48h: -15%; Pf growth 96h: 34%

What do the screens show for `O=C(NNC(=O)C1CC1c1ccccc1)c1ccccc1[N+](=O)[O-]` (stereo not drawn)?
Sm TGR block: -8%; Shiga inhibitor: -8; Cycloheximide cs: 1; NS1 function inh: 11%; Pf growth 48h: 47%; Pf growth 96h: 12µM*

How did O=C(CSc1c[nH]c2ccccc12)N1CCCc2ccccc21 do in these assays?
Sm TGR block: 9%; Shiga inhibitor: -2; Cycloheximide cs: -2; NS1 function inh: -17%; Pf growth 48h: -29%; Pf growth 96h: -6%

How did Cc1cc(NC(=O)CSc2nc3c(c(=O)n2Cc2ccccc2)SC(C)C3)no1 (stereo not drawn) do in these assays?
Sm TGR block: 0%; Shiga inhibitor: 15; Cycloheximide cs: -5; NS1 function inh: -6%; Pf growth 48h: 1.9µM*; Pf growth 96h: 1.5µM*

Results for Cc1occc1C(=O)Nc1nnc(C(F)(F)F)s1 ?
Sm TGR block: -2%; Shiga inhibitor: 5; Cycloheximide cs: 8; NS1 function inh: -55%; Pf growth 48h: 8%

Results for O=C(NC1=NCCS1)c1cc2ccccc2o1 ?
Sm TGR block: 5%; Shiga inhibitor: 17; Cycloheximide cs: 18*; NS1 function inh: -48%; Pf growth 48h: 202%; Pf growth 96h: 76%

Results for O=C(c1ccccc1)[C@H](Nc1ccc2ccccc2c1)c1ccccc1 ?
NS1 function inh: -18%

How did CCS(=O)(=O)Nc1cccc(C2=NN(S(=O)(=O)CC)C(c3cccs3)C2)c1 (stereo not drawn) do in these assays?
Sm TGR block: -10%; Shiga inhibitor: -5; Cycloheximide cs: -6; NS1 function inh: 1%; Pf growth 48h: inconclusive; Pf growth 96h: 13µM*

What do the screens show for `CCCN(CC(=O)Nc1cccc(Br)c1)CC(=O)Nc1ccc(F)c(F)c1F`?
Sm TGR block: 0%; Shiga inhibitor: -11; Cycloheximide cs: -2; NS1 function inh: -10%; Pf growth 48h: inconclusive; Pf growth 96h: 3.7µM*

What do the screens show for `Cn1c(CCNC(=O)c2ccccc2F)nnc1SCC(=O)Nc1nncs1`?
Sm TGR block: -27%; Shiga inhibitor: -8; Cycloheximide cs: -5; NS1 function inh: -4%; Pf growth 48h: 21%; Pf growth 96h: 26%

How did O=c1c2ccccc2oc2ncccc12 do in these assays?
Sm TGR block: 8%; Shiga inhibitor: 57; Cycloheximide cs: 55*; NS1 function inh: -10%; Pf growth 48h: 70%; Pf growth 96h: -98%

Results for O=C(c1ccco1)N1CCN(S(=O)(=O)Cc2ccccc2Cl)CC1 ?
Sm TGR block: 32µM*; Shiga inhibitor: 16; Cycloheximide cs: 6; NS1 function inh: 2%; Pf growth 48h: 17%; Pf growth 96h: inconclusive

What do the screens show for `Cc1ccc2c(cnn2C(=O)CCC(=O)NCc2cccc(Br)c2)c1`?
Sm TGR block: -16%; Shiga inhibitor: -1; Cycloheximide cs: -1; NS1 function inh: -21%; Pf growth 48h: 18%; Pf growth 96h: 2.6µM*
